{
  "source": "PubChem BioAssay (EPA / NIEHS)",
  "note": "Calls of active or inactive are those of the source. The calls were made as follows: active = hit-call score of the fitted dose curve at least 0.9, where 1 is the maximum; inactive = score below 0.9.",
  "data": [
    {"experiment": "ATG_BRE_CIS: Attagene CIS-FACTORIAL HepG2 Assay for human Bone Morphogenetic Protein (BMP) Response Element (BRE) (AID 2282933)", "details": "HepG2 BMP response element reporter, Attagene transcription factor profiling; actives raise or lower the signal", "protocol": "ATG_CIS is a cell-based, multiplexed-readout assay that uses HepG2, a human liver cell line, with measurements taken at 24 hours after chemical dosing in a 24-well plate.ATG_BRE_CIS is one of 52 assay component(s) measured or calculated from the ATG_CIS assay. It is designed to make measurements of mRNA induction, a form of inducible reporter, as detected with fluorescence intensity signals by Reverse transcription polymerase chain reaction (RT-PCR) and Capillary electrophoresis technology.Data from the assay component ATG_BRE_CIS was analyzed into 1 assay endpoint. This assay endpoint, ATG_BRE_CIS, was analyzed with bidirectional fitting relative to DMSO as the negative control and baseline of activity. Using a type of inducible reporter, measures of mRNA for gain or loss-of-signal activity can be used to understand the reporter gene at the transcription factor-level as they relate to the gene SMAD1. Furthermore, this assay endpoint can be referred to as a primary readout, because this assay has produced multiple assay endpoints where this one serves a reporter gene function. To generalize the intended target to other relatable targets, this assay endpoint is annotated to the dna binding intended target family, where the subfamily is Smad protein.\nHuman liver HepG2 cells are transiently transfected with multiple reporter transcription units (MRTUs) in 6-well plates using FuGene 6 reagent (Roche; 3 ml FuGene/1 mg DNA). The MRTU constructs are regulated by a cis-regulating element (promoter). […] A major difference between the CIS and TRANS system is that in CIS activities of endogenous TFs are measured, whereas the TRANS assay evaluates changes in activities of exogenous, chimeric NR-Gal4 proteins. […] At the end of 24 hour incubation, total RNA was isolated using TriZol reagent (Invitrogen). The isolated RNA is then reverse-transcribed using oligo(dT) primer and Mo-MLV reverse transcriptase (Invitrogen) with DNAse I (Ambion) treatment for 30 min. The one-tenth of the produced cDNA was amplified by PCR using Taq DNA polymerase (Invitrogen) and two reporter sequence-specific primers. The PCR products were fluorescently labeled by primer extension with 6-arboxyfluorescein (6-FAM) 5'-labeled reporter sequence-specific primer (2 min at 95 C, 20 s at 68 C and 10 min at 72 C) and these products were digested with 5U of HpaI (New England Biolabs) for 2h at 37 C. The fragments were purified using Qiaquick PCR columns (Qiagen), analyzed on an ABI 3130xL genetic analyzer (Applied Biosystems) with peak positions identified by using a set of X-rhodamine (ROX)-labeled MapMarker1000 molecular weight standards (BioVentures). The raw capillary electrophoresis data was processed using Attagraph software (Attagene).", "values": [
      {"smiles": "CCCOCCO", "outcome": "inactive"},
      {"smiles": "CCCCCCC(CO)CCCC", "note": "(stereo not given)", "outcome": "inactive"},
      {"smiles": "CCCCC(CC)C(=O)OC(C)C", "note": "(stereo not given)", "outcome": "inactive"},
      {"smiles": "CCc1ccc(O)c(OC)c1", "outcome": "inactive"},
      {"smiles": "C[C@H]1O[C@@H](O[C@H]2[C@@H](O)C[C@H](O[C@H]3[C@@H](O)C[C@H](O[C@H]4CC[C@@]5(C)[C@H](CC[C@@H]6[C@@H]5C[C@@H](O)[C@]5(C)[C@@H](C7=CC(=O)OC7)CC[C@]65O)C4)O[C@@H]3C)O[C@@H]2C)C[C@H](O)[C@@H]1O", "outcome": "inactive"},
      {"smiles": "O=C1OC[C@H](Cc2cccc(O)c2)[C@H]1Cc1cccc(O)c1", "outcome": "inactive"},
      {"smiles": "CCCCCCCCCC(=O)OC", "outcome": "inactive"},
      {"smiles": "CCCCC(CC)(CO)CO", "outcome": "inactive"},
      {"smiles": "C=C(C)C(=O)OCCOC1CC2CC1C1C=CCC21", "note": "(stereo not given)", "outcome": "inactive"},
      {"smiles": "C=CCCC(=O)/C=C/C1C(C)=CCCC1(C)C", "note": "(stereo not given)", "outcome": "inactive"},
      {"smiles": "COc1cc(C(C)C)ccc1C", "outcome": "inactive"},
      {"smiles": "CCCCCCC(C)Nc1ccc(Nc2ccccc2)cc1", "note": "(stereo not given)", "AC50": "50.5 µM (active)"},
      {"smiles": "O=[N+]([O-])c1ccc(O)cc1C(F)(F)F", "AC50": "37.5 µM (active)"},
      {"smiles": "c1ccc(CCc2ccccc2)cc1", "outcome": "inactive"},
      {"smiles": "OCCc1ccccc1", "outcome": "inactive"},
      {"smiles": "CCCOC(=O)c1c(Cl)c(Cl)c(Cl)c(Cl)c1C(=O)OCCC", "outcome": "inactive"},
      {"smiles": "COC(C)(C)CCO", "outcome": "inactive"},
      {"smiles": "CC(C)c1ccccc1O", "outcome": "inactive"},
      {"smiles": "CC1=CC[C@@]23C[C@@H]1C(C)(C)[C@@H]2CC[C@H]3C", "outcome": "inactive"},
      {"smiles": "CCc1ccc(O)cc1", "outcome": "inactive"},
      {"smiles": "CC(C)(C)CC(C)(C)c1ccc(OCCOCC[N+](C)(C)Cc2ccccc2)cc1", "outcome": "inactive"},
      {"smiles": "CCCC(O)C(O)CO", "note": "(stereo not given)", "outcome": "inactive"},
      {"smiles": "CS(=O)(=O)OCCCCOS(C)(=O)=O", "outcome": "inactive"},
      {"smiles": "Cc1ncc[nH]1", "outcome": "inactive"},
      {"smiles": "CCCCCCC(C)(C)S", "outcome": "inactive"},
      {"smiles": "C[Si]1(C)O[Si](C)(C)O[Si](C)(C)O1", "outcome": "inactive"},
      {"smiles": "CC1CCC(C(C)C)C(O)C1", "note": "(stereo not given)", "outcome": "inactive"},
      {"smiles": "CCCCCCCCc1ccc(S(=O)(=O)O)cc1", "outcome": "inactive"},
      {"smiles": "O=C1OC2(c3ccccc31)c1ccc(O)c(Br)c1Oc1c2ccc(O)c1Br", "outcome": "inactive"},
      {"smiles": "C=C(C)C1CC=C(C)C(=O)C1", "note": "(stereo not given)", "outcome": "inactive"},
      {"smiles": "CCCCCCCCCCCCCCN(CCO)CCO", "outcome": "inactive"},
      {"smiles": "COC(=O)C=C(C)CCC=C(C)C", "outcome": "inactive"},
      {"smiles": "CN(C)CCOC(C)(c1ccccc1)c1ccccn1", "note": "(stereo not given)", "outcome": "inactive"},
      {"smiles": "CC=CC=CCOC(=O)C(C)C", "outcome": "inactive"},
      {"smiles": "Cc1ncc([N+](=O)[O-])n1CCO", "outcome": "inactive"},
      {"smiles": "CS(=O)(=O)c1ccc(C2=C(c3ccccc3)C(=O)OC2)cc1", "outcome": "inactive"},
      {"smiles": "CCC1(c2ccccc2)C(=O)NCNC1=O", "outcome": "inactive"},
      {"smiles": "CS(C)=O", "outcome": "inactive"},
      {"smiles": "COc1ccc(N=Nc2cc(C)c(N=Nc3ccc(S(=O)(=O)O)cc3)cc2OC)cc1", "outcome": "inactive"},
      {"smiles": "O=C1NC2NC(=O)NC2N1", "note": "(stereo not given)", "outcome": "inactive"}
    ]}
  ]
}
